{"source": "paper PMC7862700", "about": "“An all-to-all approach to the identification of sequence-specific readers for epigenetic DNA modifications on cytosine”", "experiment_in_all_cases": "DAPPL (digital affinity profiling via proximity ligation, sequencing); 10 mM Tris-HCl pH 7.5, 50 mM NaCl, 1 mM DTT, 4% glycerol, room temperature, 30 min; GST-TFs on glutathione beads, 16-mer random dsDNA library, 0.1% formaldehyde crosslink after washing; high values mean tight binding", "key": {"FLI1": {"biological_target": "T1, FLI1 (Homo sapiens, UniProt Q01543 1-452)", "T1 sequence": "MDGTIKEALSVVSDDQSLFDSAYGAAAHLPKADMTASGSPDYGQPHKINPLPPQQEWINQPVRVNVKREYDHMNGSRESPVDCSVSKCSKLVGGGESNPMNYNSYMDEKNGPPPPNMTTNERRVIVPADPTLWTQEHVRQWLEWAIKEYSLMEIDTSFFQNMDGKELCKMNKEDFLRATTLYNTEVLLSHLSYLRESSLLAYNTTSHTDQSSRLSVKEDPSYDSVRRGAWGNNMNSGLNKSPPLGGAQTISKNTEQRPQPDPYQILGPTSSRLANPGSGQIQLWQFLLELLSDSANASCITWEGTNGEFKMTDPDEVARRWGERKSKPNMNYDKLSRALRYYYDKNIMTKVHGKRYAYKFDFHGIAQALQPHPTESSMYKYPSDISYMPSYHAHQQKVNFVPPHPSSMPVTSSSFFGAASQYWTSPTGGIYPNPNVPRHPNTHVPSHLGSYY", "details": "protein: recombinant; tags: N-terminal GST; dsDNA, one strand shown", "how_it_was_run": "(§1)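 Human transcription factors were made in yeast as GST fusions, captured on glutathione beads and barcoded with DNA. With a tag-only sample included, the pool was incubated with 200 nmole of a random double-stranded 16-mer DNA library in Tris/NaCl/DTT/glycerol buffer at room temperature for 30 min, then crosslinked with 0.1% formaldehyde after washing, ligated by proximity, amplified and sequenced. For binding signal, each hexamer's read frequency for a factor is divided by its frequency for the tag-only sample.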"}, "ELK1": {"biological_target": "T2, ELK1 (Homo sapiens, UniProt P19419 1-428)", "T2 sequence": "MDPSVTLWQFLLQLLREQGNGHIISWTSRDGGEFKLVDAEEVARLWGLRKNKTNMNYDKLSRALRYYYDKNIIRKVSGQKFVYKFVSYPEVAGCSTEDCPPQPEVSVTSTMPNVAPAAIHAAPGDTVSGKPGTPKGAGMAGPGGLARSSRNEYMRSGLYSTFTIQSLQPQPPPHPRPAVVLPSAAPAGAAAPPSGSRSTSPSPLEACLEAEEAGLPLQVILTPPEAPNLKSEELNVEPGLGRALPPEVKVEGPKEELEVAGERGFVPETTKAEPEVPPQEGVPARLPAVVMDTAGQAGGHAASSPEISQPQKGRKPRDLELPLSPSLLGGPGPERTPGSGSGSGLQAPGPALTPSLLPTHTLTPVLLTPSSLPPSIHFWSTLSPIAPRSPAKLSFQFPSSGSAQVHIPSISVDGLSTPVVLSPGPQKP", "details": "protein: recombinant; tags: N-terminal GST; dsDNA, one strand shown", "how_it_was_run": "as §1"}, "GABPA": {"biological_target": "T3, GABPA (Homo sapiens, UniProt Q06546 1-454)", "T3 sequence": "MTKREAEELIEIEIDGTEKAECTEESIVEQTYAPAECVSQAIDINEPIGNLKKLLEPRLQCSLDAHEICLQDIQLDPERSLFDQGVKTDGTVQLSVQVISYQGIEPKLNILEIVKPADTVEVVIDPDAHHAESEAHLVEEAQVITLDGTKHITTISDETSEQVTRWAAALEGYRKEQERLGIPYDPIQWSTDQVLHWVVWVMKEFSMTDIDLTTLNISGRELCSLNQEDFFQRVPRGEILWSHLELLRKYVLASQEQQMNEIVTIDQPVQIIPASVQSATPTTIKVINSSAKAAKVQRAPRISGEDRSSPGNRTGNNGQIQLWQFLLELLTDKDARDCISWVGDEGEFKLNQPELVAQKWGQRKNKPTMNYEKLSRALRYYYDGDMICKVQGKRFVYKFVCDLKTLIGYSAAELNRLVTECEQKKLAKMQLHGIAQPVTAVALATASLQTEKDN", "details": "protein: recombinant; tags: N-terminal GST; dsDNA, one strand shown", "how_it_was_run": "as §1"}, "ERG": {"biological_target": "T4, ERG (Homo sapiens, UniProt P11308 1-479)", "T4 sequence": "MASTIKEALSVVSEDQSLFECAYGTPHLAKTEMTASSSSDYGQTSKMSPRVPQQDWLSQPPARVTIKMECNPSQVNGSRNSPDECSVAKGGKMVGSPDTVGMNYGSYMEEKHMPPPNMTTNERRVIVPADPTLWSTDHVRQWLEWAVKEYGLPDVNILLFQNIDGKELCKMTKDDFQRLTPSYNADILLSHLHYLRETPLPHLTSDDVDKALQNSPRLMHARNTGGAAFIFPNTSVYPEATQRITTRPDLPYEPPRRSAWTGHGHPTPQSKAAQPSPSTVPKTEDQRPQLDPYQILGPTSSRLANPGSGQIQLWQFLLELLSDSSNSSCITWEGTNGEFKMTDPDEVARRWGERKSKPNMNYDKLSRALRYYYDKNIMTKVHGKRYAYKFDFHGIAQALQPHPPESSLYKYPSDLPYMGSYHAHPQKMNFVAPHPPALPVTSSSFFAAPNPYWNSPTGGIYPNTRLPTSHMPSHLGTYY", "details": "protein: recombinant; tags: N-terminal GST; dsDNA, one strand shown", "how_it_was_run": "as §1"}, "ELF1": {"biological_target": "ELF1 (Homo sapiens, UniProt P32519 1-619)", "sequence (P32519 whole entry)": "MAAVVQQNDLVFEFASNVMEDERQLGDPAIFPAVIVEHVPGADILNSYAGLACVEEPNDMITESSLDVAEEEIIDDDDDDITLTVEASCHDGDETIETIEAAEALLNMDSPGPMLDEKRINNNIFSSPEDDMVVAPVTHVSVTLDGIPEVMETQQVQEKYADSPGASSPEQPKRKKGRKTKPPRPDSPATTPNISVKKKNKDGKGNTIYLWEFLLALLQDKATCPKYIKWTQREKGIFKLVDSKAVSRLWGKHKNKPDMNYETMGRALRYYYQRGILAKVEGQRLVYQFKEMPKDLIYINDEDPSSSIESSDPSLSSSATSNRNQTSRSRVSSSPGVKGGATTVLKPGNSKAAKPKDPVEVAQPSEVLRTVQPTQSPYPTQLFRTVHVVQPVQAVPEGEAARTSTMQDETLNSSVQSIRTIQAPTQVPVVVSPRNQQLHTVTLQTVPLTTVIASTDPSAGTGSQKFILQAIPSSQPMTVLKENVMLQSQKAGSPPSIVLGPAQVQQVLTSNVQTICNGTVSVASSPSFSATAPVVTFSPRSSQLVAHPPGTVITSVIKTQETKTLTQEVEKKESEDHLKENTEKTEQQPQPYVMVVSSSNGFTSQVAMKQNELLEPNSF", "details": "protein: recombinant; tags: N-terminal GST; dsDNA, one strand shown", "how_it_was_run": "as §1"}, "EHF": {"biological_target": "T5, EHF (Homo sapiens, UniProt Q9NZC4 1-300)", "T5 sequence": "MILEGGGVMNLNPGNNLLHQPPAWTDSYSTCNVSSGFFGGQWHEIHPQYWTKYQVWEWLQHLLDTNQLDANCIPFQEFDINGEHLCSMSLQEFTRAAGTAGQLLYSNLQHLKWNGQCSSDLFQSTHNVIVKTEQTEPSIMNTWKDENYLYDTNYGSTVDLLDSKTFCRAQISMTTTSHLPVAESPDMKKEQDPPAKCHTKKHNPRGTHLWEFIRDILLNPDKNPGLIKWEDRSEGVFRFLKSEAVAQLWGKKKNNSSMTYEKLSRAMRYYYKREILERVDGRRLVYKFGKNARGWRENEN", "details": "protein: recombinant; tags: N-terminal GST; dsDNA, one strand shown", "how_it_was_run": "as §1"}, "SPI1": {"biological_target": "SPI1 (Homo sapiens, UniProt P17947 1-270)", "details": "protein: recombinant; tags: N-terminal GST; dsDNA, one strand shown", "how_it_was_run": "as §1"}, "SPIB": {"biological_target": "SPIB (Homo sapiens, UniProt Q01892 1-262)", "sequence (Q01892 whole entry)": "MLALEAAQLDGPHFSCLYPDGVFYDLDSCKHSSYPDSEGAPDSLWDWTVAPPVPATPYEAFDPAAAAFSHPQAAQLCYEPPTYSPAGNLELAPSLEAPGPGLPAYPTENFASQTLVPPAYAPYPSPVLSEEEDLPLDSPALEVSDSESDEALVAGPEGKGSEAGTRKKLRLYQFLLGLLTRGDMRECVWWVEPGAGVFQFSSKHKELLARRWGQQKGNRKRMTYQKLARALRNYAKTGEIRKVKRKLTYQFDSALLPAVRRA", "details": "protein: recombinant; tags: N-terminal GST; dsDNA, one strand shown", "how_it_was_run": "as §1"}, "FEV": {"biological_target": "T6, FEV (Homo sapiens, UniProt Q99581 1-238)", "T6 sequence": "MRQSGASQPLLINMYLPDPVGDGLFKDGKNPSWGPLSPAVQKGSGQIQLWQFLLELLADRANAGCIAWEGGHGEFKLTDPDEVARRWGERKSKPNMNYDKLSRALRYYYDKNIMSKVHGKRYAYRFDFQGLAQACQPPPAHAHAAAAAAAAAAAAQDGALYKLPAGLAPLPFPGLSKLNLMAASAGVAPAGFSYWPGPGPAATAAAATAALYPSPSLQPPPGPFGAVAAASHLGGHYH", "details": "protein: recombinant; tags: N-terminal GST; dsDNA, one strand shown", "how_it_was_run": "as §1"}, "ETV5": {"biological_target": "ETV5 (Homo sapiens, UniProt P41161 1-510)", "sequence (P41161 whole entry)": "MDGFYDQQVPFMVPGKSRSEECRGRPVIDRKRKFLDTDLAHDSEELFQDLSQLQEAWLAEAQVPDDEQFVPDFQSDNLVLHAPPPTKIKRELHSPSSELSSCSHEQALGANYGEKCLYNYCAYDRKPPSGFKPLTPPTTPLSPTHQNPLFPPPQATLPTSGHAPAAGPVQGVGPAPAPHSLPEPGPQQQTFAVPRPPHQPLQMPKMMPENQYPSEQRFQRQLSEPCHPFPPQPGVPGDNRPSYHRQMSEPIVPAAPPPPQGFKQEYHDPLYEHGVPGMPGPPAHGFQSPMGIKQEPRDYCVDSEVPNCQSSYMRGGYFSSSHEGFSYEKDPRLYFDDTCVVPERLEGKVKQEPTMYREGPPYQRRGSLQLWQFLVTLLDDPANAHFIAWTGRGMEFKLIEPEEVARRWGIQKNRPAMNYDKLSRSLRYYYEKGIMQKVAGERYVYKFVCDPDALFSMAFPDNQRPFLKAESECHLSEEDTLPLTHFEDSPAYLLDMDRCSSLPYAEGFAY", "details": "protein: recombinant; tags: N-terminal GST; dsDNA, one strand shown", "how_it_was_run": "as §1"}, "HSF1": {"biological_target": "HSF1 (Homo sapiens, UniProt Q00613 1-529)", "sequence (Q00613 whole entry)": "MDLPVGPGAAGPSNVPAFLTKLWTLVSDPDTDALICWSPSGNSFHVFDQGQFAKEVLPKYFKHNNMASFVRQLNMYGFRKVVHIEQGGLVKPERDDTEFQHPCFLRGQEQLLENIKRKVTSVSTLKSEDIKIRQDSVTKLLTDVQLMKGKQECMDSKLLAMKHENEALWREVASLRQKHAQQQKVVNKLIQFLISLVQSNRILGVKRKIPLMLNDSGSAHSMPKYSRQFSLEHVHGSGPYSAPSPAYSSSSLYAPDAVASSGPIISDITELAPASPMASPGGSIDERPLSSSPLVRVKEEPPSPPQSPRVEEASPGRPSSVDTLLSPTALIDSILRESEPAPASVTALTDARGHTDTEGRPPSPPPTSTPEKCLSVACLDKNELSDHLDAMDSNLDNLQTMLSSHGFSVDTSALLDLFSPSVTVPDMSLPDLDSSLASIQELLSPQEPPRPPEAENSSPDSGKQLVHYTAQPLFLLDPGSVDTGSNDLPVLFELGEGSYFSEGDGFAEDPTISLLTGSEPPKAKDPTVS", "details": "protein: recombinant; tags: N-terminal GST; chain copies: 3; dsDNA, one strand shown", "how_it_was_run": "as §1"}, "SPIC": {"biological_target": "T7, SPIC (Homo sapiens, UniProt Q8N5J4 1-248)", "T7 sequence": "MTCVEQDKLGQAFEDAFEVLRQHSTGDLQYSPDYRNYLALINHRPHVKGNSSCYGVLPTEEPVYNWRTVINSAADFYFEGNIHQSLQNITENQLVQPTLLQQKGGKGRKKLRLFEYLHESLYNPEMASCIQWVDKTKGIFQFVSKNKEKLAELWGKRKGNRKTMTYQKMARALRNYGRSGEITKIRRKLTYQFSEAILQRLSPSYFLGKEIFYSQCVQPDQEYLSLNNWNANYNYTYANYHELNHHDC", "details": "protein: recombinant; tags: N-terminal GST; dsDNA, one strand shown", "how_it_was_run": "as §1"}, "ELF4": {"biological_target": "ELF4 (Homo sapiens, UniProt Q99607 1-663)", "sequence (Q99607 whole entry)": "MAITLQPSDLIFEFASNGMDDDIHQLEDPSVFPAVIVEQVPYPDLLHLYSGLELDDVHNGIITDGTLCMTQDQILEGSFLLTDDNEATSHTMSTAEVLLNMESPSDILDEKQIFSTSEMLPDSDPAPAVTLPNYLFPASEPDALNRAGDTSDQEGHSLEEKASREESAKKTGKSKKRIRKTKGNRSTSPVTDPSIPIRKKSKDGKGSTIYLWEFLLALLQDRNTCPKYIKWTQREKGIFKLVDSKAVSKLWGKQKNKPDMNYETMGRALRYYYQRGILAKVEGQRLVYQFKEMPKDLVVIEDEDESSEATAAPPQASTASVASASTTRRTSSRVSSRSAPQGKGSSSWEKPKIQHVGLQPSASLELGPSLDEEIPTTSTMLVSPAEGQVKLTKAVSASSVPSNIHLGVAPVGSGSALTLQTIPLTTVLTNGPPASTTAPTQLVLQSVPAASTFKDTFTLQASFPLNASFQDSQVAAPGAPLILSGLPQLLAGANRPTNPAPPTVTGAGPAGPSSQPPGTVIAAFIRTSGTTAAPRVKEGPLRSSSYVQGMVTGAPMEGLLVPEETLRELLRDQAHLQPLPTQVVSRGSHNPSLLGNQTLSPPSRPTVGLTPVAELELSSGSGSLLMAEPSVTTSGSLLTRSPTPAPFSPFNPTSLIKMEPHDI", "details": "protein: recombinant; tags: N-terminal GST; dsDNA, one strand shown", "how_it_was_run": "as §1"}, "ELK4": {"biological_target": "T8, ELK4 (Homo sapiens, UniProt P28324-2 1-405)", "T8 sequence": "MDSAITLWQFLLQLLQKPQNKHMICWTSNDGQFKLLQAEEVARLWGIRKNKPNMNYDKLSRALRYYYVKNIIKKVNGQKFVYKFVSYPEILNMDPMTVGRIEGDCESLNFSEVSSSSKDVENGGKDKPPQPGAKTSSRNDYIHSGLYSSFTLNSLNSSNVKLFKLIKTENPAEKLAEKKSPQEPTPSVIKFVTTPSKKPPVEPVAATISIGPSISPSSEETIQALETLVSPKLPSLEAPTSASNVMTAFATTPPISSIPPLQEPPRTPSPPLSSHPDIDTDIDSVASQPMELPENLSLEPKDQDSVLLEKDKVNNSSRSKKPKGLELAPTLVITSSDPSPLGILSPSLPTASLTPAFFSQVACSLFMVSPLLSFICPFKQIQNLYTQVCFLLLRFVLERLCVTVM", "details": "protein: recombinant; tags: N-terminal GST; dsDNA, one strand shown", "how_it_was_run": "as §1"}, "ETV2": {"biological_target": "T9, ETV2 (Homo sapiens, UniProt O00321 1-342)", "T9 sequence": "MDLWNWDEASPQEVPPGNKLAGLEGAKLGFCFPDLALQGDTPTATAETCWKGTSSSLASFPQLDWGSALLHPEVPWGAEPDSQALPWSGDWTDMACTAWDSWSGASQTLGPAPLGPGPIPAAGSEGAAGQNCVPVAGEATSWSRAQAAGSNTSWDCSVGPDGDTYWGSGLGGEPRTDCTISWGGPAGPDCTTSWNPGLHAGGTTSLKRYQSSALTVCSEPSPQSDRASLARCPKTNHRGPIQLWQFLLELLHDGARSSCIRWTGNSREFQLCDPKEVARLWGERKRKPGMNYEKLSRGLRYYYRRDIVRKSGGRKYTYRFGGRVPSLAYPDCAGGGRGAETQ", "details": "protein: recombinant; tags: N-terminal GST; dsDNA, one strand shown", "how_it_was_run": "as §1"}, "ELF3": {"biological_target": "T10, ELF3 (Homo sapiens, UniProt P78545 1-371)", "T10 sequence": "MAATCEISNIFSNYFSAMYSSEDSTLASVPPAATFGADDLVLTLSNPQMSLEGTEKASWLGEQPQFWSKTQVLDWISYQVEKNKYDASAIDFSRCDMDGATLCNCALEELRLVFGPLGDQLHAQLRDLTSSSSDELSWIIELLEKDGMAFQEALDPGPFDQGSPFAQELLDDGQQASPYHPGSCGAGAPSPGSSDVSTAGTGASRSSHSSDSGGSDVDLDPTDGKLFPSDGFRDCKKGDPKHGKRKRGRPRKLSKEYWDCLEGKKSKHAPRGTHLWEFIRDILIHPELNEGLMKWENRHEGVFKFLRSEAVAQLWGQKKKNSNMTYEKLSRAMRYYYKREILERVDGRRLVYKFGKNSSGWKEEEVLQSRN", "details": "protein: recombinant; tags: N-terminal GST; dsDNA, one strand shown", "how_it_was_run": "as §1"}, "CRX": {"biological_target": "CRX (Homo sapiens, UniProt O43186 1-299)", "sequence (O43186 whole entry)": "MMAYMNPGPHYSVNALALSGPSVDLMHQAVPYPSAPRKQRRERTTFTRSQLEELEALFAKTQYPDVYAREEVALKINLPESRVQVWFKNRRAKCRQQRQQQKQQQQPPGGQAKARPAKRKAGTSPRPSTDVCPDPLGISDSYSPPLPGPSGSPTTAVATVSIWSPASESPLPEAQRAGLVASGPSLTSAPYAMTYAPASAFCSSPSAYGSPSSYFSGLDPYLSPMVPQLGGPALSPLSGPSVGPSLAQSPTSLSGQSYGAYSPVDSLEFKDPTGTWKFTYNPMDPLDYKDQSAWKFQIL", "details": "protein: recombinant; tags: N-terminal GST; dsDNA, one strand shown", "how_it_was_run": "as §1"}, "ETV1": {"biological_target": "ETV1 (Homo sapiens, UniProt P50549 1-477)", "sequence (P50549 whole entry)": "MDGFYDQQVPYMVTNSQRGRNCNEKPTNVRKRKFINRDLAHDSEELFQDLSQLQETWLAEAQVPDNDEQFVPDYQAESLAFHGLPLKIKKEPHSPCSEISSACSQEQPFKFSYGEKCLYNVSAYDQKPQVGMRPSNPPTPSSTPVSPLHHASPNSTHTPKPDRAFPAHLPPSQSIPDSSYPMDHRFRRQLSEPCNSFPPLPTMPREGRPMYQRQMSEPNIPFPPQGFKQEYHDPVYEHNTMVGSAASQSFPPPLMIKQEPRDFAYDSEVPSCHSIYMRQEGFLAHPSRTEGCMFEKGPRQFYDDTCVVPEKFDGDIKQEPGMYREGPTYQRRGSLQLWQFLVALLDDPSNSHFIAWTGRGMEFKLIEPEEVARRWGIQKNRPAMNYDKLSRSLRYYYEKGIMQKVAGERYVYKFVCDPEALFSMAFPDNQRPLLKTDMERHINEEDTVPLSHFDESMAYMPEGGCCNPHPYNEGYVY", "details": "protein: recombinant; tags: N-terminal GST; dsDNA, one strand shown", "how_it_was_run": "as §1"}}}
{"sequence": "CTTGAA", "values": [{"measurement": "binding signal", "setting": "FLI1", "result": "1.16 fold enrichment (6-mer frequency, TF over GST control)"}, {"measurement": "binding signal", "setting": "ELK1", "result": "1.24 fold enrichment (6-mer frequency, TF over GST control)"}, {"measurement": "binding signal", "setting": "GABPA", "result": "1.09 fold enrichment (6-mer frequency, TF over GST control)"}, {"measurement": "binding signal", "setting": "ERG", "result": "1.12 fold enrichment (6-mer frequency, TF over GST control)"}, {"measurement": "binding signal", "setting": "ELF1", "result": "1.2 fold enrichment (6-mer frequency, TF over GST control)"}, {"measurement": "binding signal", "setting": "EHF", "result": "1.18 fold enrichment (6-mer frequency, TF over GST control)"}, {"measurement": "binding signal", "setting": "SPI1", "result": "1.13 fold enrichment (6-mer frequency, TF over GST control)"}, {"measurement": "binding signal", "setting": "SPIB", "result": "1.17 fold enrichment (6-mer frequency, TF over GST control)"}, {"measurement": "binding signal", "setting": "FEV", "result": "1.05 fold enrichment (6-mer frequency, TF over GST control)"}, {"measurement": "binding signal", "setting": "ETV5", "result": "1.09 fold enrichment (6-mer frequency, TF over GST control)"}, {"measurement": "binding signal", "setting": "HSF1", "result": "1.26 fold enrichment (6-mer frequency, TF over GST control)"}, {"measurement": "binding signal", "setting": "SPIC", "result": "1.09 fold enrichment (6-mer frequency, TF over GST control)"}, {"measurement": "binding signal", "setting": "ELF4", "result": "1.19 fold enrichment (6-mer frequency, TF over GST control)"}, {"measurement": "binding signal", "setting": "ELK4", "result": "1.22 fold enrichment (6-mer frequency, TF over GST control)"}, {"measurement": "binding signal", "setting": "ETV2", "result": "1.11 fold enrichment (6-mer frequency, TF over GST control)"}, {"measurement": "binding signal", "setting": "ELF3", "result": "1.08 fold enrichment (6-mer frequency, TF over GST control)"}, {"measurement": "binding signal", "setting": "CRX", "result": "1.16 fold enrichment (6-mer frequency, TF over GST control)"}, {"measurement": "binding signal", "setting": "ETV1", "result": "1.09 fold enrichment (6-mer frequency, TF over GST control)"}]}
